Reference: PubChem BioAssay (NCI)
Compounds without any hit were thinned out: in the full panel of roughly 79,000, 15% have a hit. A number with no mark means an inactive call. The source made the active and inactive calls. Cut-off read from the data, not from the text of the source: active = growth inhibition above about 70%; inactive = the rest.

Assays:
[1] = NCI Yeast Anticancer Drug Screen. Data for the mec2-1 strain (AID 157); details: S. cerevisiae mec2-1 strain, at 50.0 µM, active compounds read high
In short: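 Strain: mec2-1 (DNA repair/cell cycle alteration). Compound exposure, then growth measured; inhibition expressed relative to vehicle.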

[2] = NCI Yeast Anticancer Drug Screen. Data for the sgs1 mgt1 strain (AID 161);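 note: 0% = growth of cultures given vehicle only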; details: S. cerevisiae sgs1 mgt1 strain, at 50.0 µM, active compounds read high
In short: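 Test agents were incubated with a DNA-repair-mutant yeast strain. Growth was then read and compared against vehicle-treated controls.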

[3] = NCI Yeast Anticancer Drug Screen. Data for the cln2 rad14 strain (AID 165);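 note: 0% = growth equal to vehicle treated cultures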; details: S. cerevisiae cln2 rad14 strain, at 50.0 µM, active compounds read high
In short: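 Compounds are applied to the cln2 rad14 yeast strain, and growth is then compared with that of vehicle-treated cultures to give inhibition.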

[4] = NCI Yeast Anticancer Drug Screen. Data for the bub3 strain (AID 167); details: S. cerevisiae bub3 mutant strain, at 50.0 µM, active compounds read high
In short: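 Steps: expose the mutant yeast strain to compound; grow alongside vehicle-treated cultures; measure growth; express inhibition against the vehicle cultures.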

[5] = NCI Yeast Anticancer Drug Screen. Data for the mlh1 rad18 strain (AID 175); details: S. cerevisiae mlh1 rad18 strain growth inhibition; at 50.0 µM; active compounds read high
In short: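 Read-out is yeast growth inhibition, calculated against vehicle-only controls. The compound was applied to a strain engineered with DNA damage repair alterations.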

| Compound | growth inhibition [1] | growth inhibition [2] | growth inhibition [3] | growth inhibition [4] | growth inhibition [5] |
| --- | --- | --- | --- | --- | --- |
| COc1ccc(CNc2ccccc2)cc1 | 11.8% | 3.65% | 10.6% | -4.05% | -9.4% |
| NC1=Nc2cc(Cl)ccc2Sc2nc3ccccc3n21 | -65.4% | -17.6% | 0.55% | 10.9% | -2.8% |
| CCc1ccc(S(N)(=O)=O)cc1 | -4.1% |  | -24.6% | -7% | -168% |
| O=[N+]([O-])c1ccc2c3c(ccc([N+](=O)[O-])c13)CC2 | -13.3% | -6.75% | -29.2% | -18.4% | -18.3% |
| CC(C)(C)C(=O)OCC1C(=O)OCC1C(=O)N1Cc2cc3ccccc3nc2C1 (configuration not stated) | -19.9% | 1.55% | -13% | -8.2% | -16.2% |
| C=C1C(=O)C=C2C=C3C(=O)C(C)(C)C[C@]3(O)C12C (some centres not stated) | 92% (active) | 89% (active) | 82.5% (active) | 86.2% (active) | -21.7% |
| CCCCCCCCCCCCCCCC[N+](C)(C)CC#CCCl | 99.5% (active) | 48.6% |  | 99.3% (active) | 48.8% |
| CCCCNS(=O)(=O)c1ccc(-c2ccc3c(c2)-c2ccc(S(=O)(=O)NCCCC)cc2S3(=O)=O)cc1 | 7.05% | 1.5% | -33.2% | 20.1% | 9.7% |
| c1ccc2c(c1)ccc1cc3c(ccc4ccccc43)cc12 | -11.3% | 7.9% | 13.2% | 34.6% | 12.4% |
| COC(=O)C1(CCSc2ccccc2)CCCC1=O (configuration not stated) | -33% | 14.8% | 5.05% | 27% | 6.65% |
| C=C(N1CCCCC1)N1CCCCC1 | -25.1% | -9.15% | -46.5% | -15.9% | -11.4% |
| CC(C)CCNc1ncnc2[nH]ncc12 | -31.7% | -26.2% | -35.1% | -13.8% | -18.4% |
| NC(=O)NNC(=O)Cc1ccccc1 | -0.25% | -1.95% | 0.55% | -0.95% | -3.45% |
| CCOC(=O)NC(C)=O | -27.9% | 14.1% | -16.3% | -19.3% | -20.8% |
| CCCCCCCCCCCC(=O)OCCSC#N | 0.1% | -2% | -21.4% | -0.2% | 0.05% |
| C=C(C)c1ccccc1N | -40.4% | -4.65% | 6.95% | -26.4% | 14.1% |
| COc1ccc(-c2cc3cc(OC)c(OC)cc3c[n+]2C)cc1OC | 5.4% | 5.6% | 16.1% | -2.3% | -0.55% |
| CC1CN(C(=S)Nc2ccccc2)CCN1c1ccccc1 (configuration not stated) | -2.35% | -4.15% | -34.8% | 9.3% | -5.45% |
| O=[N+]([O-])c1ccc(N=CNc2ccc([N+](=O)[O-])cc2)cc1 | -13.1% | -1.5% |  | 17.1% | -6.65% |
| COc1cc2cc3c4ccc(OC)c(OC)c4cc[n+]3c(C)c2cc1OC (tested in a mixture with another compound) | 97.7% (active) | 98.8% (active) | 98.4% (active) | 98.2% (active) | 98% (active) |

| Compound | growth inhibition [1] | growth inhibition [2] | growth inhibition [3] | growth inhibition [4] | growth inhibition [5] |
| --- | --- | --- | --- | --- | --- |
| Cc1ccc(N=C(N)N)cc1 | 0.3% | 1.05% | 12.3% | 0.7% | -1.8% |
| c1ccc(CCN2CCN(CCc3ccccn3)CC2)nc1 | 6% | -6.95% | -19.6% | 3.8% | 0.2% |
| CCCCCCCCC/C=C\C(=O)O | -12.5% | 10.2% | -22.9% | -13.8% | 37% |
| CCOCCOC(=O)c1ccc(C(C)C)cc1 | 1.75% | 7.8% | -12.8% | 5.25% | 3.5% |
| O=C(c1ccc(F)cc1)C1CC1 | -17.8% | 19% | 9.3% | -0.95% | 2.25% |
| CCOC(=O)c1ccc(-c2ccccc2)cc1 | -28.9% | -14.7% | -7.25% | -12.2% | -15.3% |
| O=[N+]([O-])c1cc([N+](=O)[O-])c(C(Cl)C(Cl)c2ccccc2)cc1C(Cl)C(Cl)c1ccccc1 (configuration not stated) | 2.55% | -18.9% | 7.65% | 0.6% | -20.4% |
| C=C1C(=O)OC2/C=C(\C)C(O)CC(O)C(C)(O)CC(OC(=O)/C(C)=C/C)C12 (configuration not stated) | -25.2% | -10.4% | 14.1% | 6.5% | -10.8% |
| OCCNCc1ccc2c(c1)OCO2 | 3.85% | -9.5% | -4.85% | -5.25% | 1.4% |
| C[n+]1cc(-c2ccccc2)cc2ccccc21 | 17.9% | -0.3% | -17.6% | 4.5% | -14.5% |
| Cc1ccc(SCCSc2ccc(C)cc2)cc1 | 5.8% | 3% | -5.7% | 29.5% | 39.5% |
| COC1=C(OC)C(=O)C2=C(OCO2)C1=O | 16.2% | 4.2% | -1.35% | 16.5% | -1.1% |
| C/C(=C1/CCOC1=O)c1cccc(/C(C)=C2\CCOC2=O)c1 | 3.55% | -3.05% | -29.4% | 5.35% | 2.75% |
| CC(=O)N1c2ccccc2C23CCN4CC5=CCOC(O)C(C5CC42)C13 (configuration not stated) | -21.4% | -18.6% | -6.55% | -13.9% | -62.4% |
| c1ccc(-c2nnnn2-c2ccccc2)cc1 | -2.8% | 7.9% | -7.5% | 5.4% | 17.7% |
| Cc1ccc2[nH]c(C)c(C(=O)c3cccnc3)c2c1 | 0.85% | 13.2% | -13.3% | -18.6% | -8.4% |
| COC1OC(CN)C(O)C(O)C1O (configuration not stated) | 12.1% | 2.35% | 28.2% | 5.7% | 43.2% |
| CC(C)c1ccc(C(=O)OCCBr)cc1 | -11.4% | 16.2% | -3.1% | 1.7% | 1.25% |
| CC/C(=C\c1ccc(Cl)cc1)c1ccncc1 | 99.5% (active) | 99.1% (active) | 99% (active) | 99.2% (active) | 99.2% (active) |
| CC1CCCN(C(=O)Nc2ccc([N+](=O)[O-])cc2)C1 (configuration not stated) | 31.3% | 61.9% | 25.8% | 59.4% | 43.8% |
